Drawing on PubChem BioAssay AID2073 (Sanford-Burnham Center for Chemical Genomics, 2009), this text covers inhibition for 96 compounds.

The campaign covered roughly 290,000 compounds. About 570 (0.2%) were called active. Not shown: some 1% with an inconclusive outcome. Cut-off read from the data, not from the text of the source: active = inhibition mostly above about 51% (no sharp cut-off); inconclusive = no clear call, values can overlap the other calls; inactive = mostly below about 53%. The entries come from a sample that favours actives as a whole.

The target of the assay is Voltage-dependent N-type calcium channel subunit alpha-1B (Homo sapiens) (UniProt Q00975). In words: inhibitors of Mint1-CaV2.2 protein interaction, biochemical, HTRF (AID 2073). The note with it: at 20 µM, stronger effect = higher value. A general note: In TR-FRET formats the signal depends on donor and acceptor labels being close together.
Voltage-dependent N-type calcium channel subunit alpha-1B (Homo sapiens), sequence (Q00975 whole entry, looked up): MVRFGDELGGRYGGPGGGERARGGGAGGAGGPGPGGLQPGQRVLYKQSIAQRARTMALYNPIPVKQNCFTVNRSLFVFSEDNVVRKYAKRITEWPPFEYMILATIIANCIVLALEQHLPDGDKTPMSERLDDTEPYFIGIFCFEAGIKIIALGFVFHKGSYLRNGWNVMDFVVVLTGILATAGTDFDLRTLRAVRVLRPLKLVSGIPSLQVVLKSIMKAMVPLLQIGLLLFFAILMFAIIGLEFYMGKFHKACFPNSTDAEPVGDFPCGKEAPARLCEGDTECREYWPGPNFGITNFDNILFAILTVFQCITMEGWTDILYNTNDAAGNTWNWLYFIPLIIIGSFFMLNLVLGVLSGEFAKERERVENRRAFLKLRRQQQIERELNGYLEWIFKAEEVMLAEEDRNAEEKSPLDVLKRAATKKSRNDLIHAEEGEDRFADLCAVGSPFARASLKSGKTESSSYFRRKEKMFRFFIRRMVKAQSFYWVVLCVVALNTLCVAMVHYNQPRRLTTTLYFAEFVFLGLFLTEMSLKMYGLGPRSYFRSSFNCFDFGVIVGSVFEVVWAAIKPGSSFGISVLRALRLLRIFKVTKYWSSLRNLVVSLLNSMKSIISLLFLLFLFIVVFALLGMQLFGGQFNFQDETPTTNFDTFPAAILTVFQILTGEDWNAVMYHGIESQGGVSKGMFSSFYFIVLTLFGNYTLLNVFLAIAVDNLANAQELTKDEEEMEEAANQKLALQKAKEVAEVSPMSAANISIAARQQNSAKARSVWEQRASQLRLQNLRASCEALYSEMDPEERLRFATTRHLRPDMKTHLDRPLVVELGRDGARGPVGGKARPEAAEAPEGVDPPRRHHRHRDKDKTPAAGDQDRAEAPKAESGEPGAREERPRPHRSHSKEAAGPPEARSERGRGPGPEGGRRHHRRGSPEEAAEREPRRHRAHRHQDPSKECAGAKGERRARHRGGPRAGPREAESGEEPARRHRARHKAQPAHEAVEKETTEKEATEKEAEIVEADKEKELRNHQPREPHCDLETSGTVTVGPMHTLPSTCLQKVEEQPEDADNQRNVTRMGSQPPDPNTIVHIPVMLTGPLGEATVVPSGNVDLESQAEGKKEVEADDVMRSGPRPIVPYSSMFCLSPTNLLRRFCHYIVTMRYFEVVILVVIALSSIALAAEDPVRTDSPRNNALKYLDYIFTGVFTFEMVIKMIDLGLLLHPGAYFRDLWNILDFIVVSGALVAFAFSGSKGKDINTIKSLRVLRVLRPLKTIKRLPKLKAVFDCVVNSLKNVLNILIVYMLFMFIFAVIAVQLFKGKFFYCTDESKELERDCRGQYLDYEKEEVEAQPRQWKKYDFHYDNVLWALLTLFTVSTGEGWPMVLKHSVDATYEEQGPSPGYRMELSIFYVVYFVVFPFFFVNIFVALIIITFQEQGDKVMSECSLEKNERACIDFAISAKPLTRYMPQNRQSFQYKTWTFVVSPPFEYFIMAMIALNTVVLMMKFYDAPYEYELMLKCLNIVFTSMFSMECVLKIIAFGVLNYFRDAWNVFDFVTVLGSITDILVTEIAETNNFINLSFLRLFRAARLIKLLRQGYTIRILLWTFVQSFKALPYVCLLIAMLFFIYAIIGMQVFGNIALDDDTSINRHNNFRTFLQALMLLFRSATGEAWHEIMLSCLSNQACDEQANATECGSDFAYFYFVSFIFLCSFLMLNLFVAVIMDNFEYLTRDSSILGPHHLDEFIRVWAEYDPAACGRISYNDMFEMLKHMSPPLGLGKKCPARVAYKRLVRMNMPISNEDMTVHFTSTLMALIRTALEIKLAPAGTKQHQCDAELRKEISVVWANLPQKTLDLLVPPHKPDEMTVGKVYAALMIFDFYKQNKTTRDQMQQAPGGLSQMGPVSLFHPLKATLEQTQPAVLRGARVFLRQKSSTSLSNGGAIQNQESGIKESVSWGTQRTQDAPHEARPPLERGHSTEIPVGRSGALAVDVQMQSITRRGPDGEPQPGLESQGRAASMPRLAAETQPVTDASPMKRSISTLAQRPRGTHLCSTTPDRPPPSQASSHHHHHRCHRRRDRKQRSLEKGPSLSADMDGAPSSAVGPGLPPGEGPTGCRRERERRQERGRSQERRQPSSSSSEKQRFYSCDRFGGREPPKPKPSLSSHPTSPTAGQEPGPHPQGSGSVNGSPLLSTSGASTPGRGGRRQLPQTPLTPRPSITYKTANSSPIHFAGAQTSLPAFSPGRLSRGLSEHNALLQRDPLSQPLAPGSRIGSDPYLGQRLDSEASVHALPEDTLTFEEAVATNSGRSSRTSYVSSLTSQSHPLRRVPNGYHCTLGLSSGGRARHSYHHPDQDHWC

Broadly, the inhibition is the relative decrease from the control value, in per cent. In the case of `Nc1c(C(=O)N/N=C/c2ccccc2Cl)oc2nc(-c3ccccc3)cc(-c3ccco3)c12`, the inhibition is 45.6% (inactive).
Regarding `O=C1CCCN1c1cc(Cl)ccc1Cl`, the inhibition is -4.5% (inactive).
In the case of `O=C(CN1CCOCC1)Nc1cccc(S(=O)(=O)N2CCCCCC2)c1`, the inhibition is -5.9% (inactive).
The same measure, in the same setting: under `O=C(CC1(O)C(=O)N(C/C=C/c2ccccc2)c2ccccc21)c1ccccn1` (configuration not stated) stands 0% (inactive); under `O=c1oc2c(CN3CCN(CCO)CC3)c(O)ccc2cc1-c1ccccn1`, 30.4% (inactive).
Same read-out and setting: under `Cc1cc(C)c2nc(-c3cccnc3)cc(C(=O)Nc3ccc(S(=O)(=O)Nc4onc(C)c4C)cc3)c2c1` stands 31.4% (inactive); under `O=C1/C(=C/c2ccco2)CCc2ccccc21`, 15.3% (inactive); under `NNC(=O)c1oc2nc(-c3ccccc3)cc(-c3ccccc3)c2c1N`, 18.4% (inactive).
Still for that read-out and setting: under `O=C(/C=C/c1ccco1)Nc1nc(-c2ccccn2)cs1` stands 54.1% (active); under `CC(C)c1csc(CN2CCC(CO)(Cc3cccc(F)c3)CC2)n1`, -1.1% (inactive); under `COc1ccc(NC(=O)c2cc3c(CO)cnc(C)c3oc2=Nc2cccc(F)c2)c(OC)c1`, 11.2% (inactive).
Regarding `Cc1ccc(CNC(=O)c2ccc3c(c2)NC(=O)CS3)cc1`, the inhibition was -5.9% (inactive).
Still for that read-out and setting: for `CP(=O)(COC(=O)c1ccccc1)COC(=O)c1ccccc1` the value was -9.7% (inactive); for `CC(C)C(C(=O)O)N1C(=O)/C(=C/C=C/c2ccco2)SC1=S` (configuration not stated), 49.5% (inactive).
Turning to `O=c1oc2c(CN3CCCCCC3)c(O)ccc2cc1-c1nc2ccccc2[nH]1`, the inhibition is 65.1% (active).
Still for that read-out and setting: under `CCc1ccc2nc(N(CCCN(C)C)C(=O)c3ccc(S(=O)(=O)N4CCCC4)cc3)sc2c1` stands -0.7% (inactive); under `O=C(O)c1cccnc1-c1ncccc1C(=O)O`, -7.6% (inactive); under `COc1cccc2c1C(=O)C=C(C)C2=O`, -19.2% (inactive).
Turning to `CCOC(=O)c1cc2c(=O)n3ccccc3nc2n(Cc2ccco2)c1=NC(=O)c1ccccc1OC`, the inhibition is 10.2% (inactive).
The same measure, in the same setting: for `Cc1ccc(NC(=O)NC(=O)CSc2nnnn2C)c(C)c1` the value was -7.8% (inactive).
Same read-out and setting: under `O=C(/C=C/c1ccccc1)Nc1nc(-c2ccncc2)cs1` stands 54.1% (active); under `COc1cc(/C=N/n2cnnc2)ccc1OC(=O)c1ccco1`, 1.6% (inactive); under `Cc1ccc(-n2nnnc2SCC(=O)Nc2sccc2C#N)cc1`, 0% (inactive).
Same read-out and setting: under `COc1ccc(N2CC(C(=O)N/N=C/c3c[nH]c4ccccc34)CC2=O)cc1` (configuration not stated) stands 17.8% (inactive); under `Cc1ccc(CNC(=O)c2ccc(S(=O)(=O)Nc3c(C)n(C)n(-c4ccccc4)c3=O)cc2)cc1`, 0.9% (inactive).
In the case of `Cc1cc2ccccn2c1C(=O)c1ccc(NN)c([N+](=O)[O-])c1`, the inhibition is 9.5% (inactive).
Same read-out and setting: under `Cc1ccc(N2C(=O)C3C4CC(=O)C(c5ccccc54)C3C2=O)cc1C` (configuration not stated) stands -1.5% (inactive); under `O=C(/C=C/c1ccccc1)N1CCN(S(=O)(=O)c2ccc(F)cc2)CC1`, -4.1% (inactive); under `COc1cccc(NC(=O)c2ccco2)c1`, 3.2% (inactive).
The same measure, in the same setting: for `O=C(N/N=C/c1ccccc1)c1ccc(CN2C(=O)c3cccc4cccc2c34)cc1` the value was 36.4% (inactive); for `COc1ccc(-c2noc(N3CCC(C(=O)Nc4ccccc4Cl)CC3)n2)cc1`, 1.9% (inactive).
The same measure, in the same setting: for `O=c1cc(O)c2sc(Nc3ccc(F)cc3)nc2[nH]1` the value was 63.2% (active); for `O=C(N/N=C/c1ccc[nH]1)c1ccc(O)cc1`, 38.2% (inactive).
For the compound `O=C(Nc1nc(-c2ccco2)c(-c2ccco2)s1)C1CC(=O)N(c2ccc3c(c2)OCCO3)C1` (configuration not stated), the inhibition was 66.7% (active).
Same read-out and setting: under `Cc1ccc(Nc2nc(=O)c3cccnc3s2)c(Br)c1` stands -13% (inactive).
On the same count and under the same terms, under `Cc1cc(Cl)c(OCCOCCN2CCCCC2)c(Br)c1` stands -0.3% (inactive); under `COc1ccc(-c2cc(C(F)(F)F)c(C#N)c(SCC(=O)O)n2)cc1`, 22% (inactive).
Take `Nc1c(C(=O)NCC2CCCO2)sc2nc3c(c(-c4ccco4)c12)CC/C3=C\c1ccco1` (configuration not stated): the inhibition is 86.1% (active).
Still for that read-out and setting: for `C#CCOCCOCCOCCNc1nc(N2CCN(C(=O)C(Cc3ccc(O)cc3)n3cc(C(N)CC(C)C)nn3)CC2)nc(N2CCN(C(=O)C(Cc3cc4ccccc4[nH]3)n3cc(C(N)Cc4ccc(O)cc4)nn3)CC2)n1` (configuration not stated) the value was 14.6% (inactive).
On the same count and under the same terms, under `Nc1ccc2nc(-c3cccc(-c4nc5ccc(N)cc5[nH]4)c3)[nH]c2c1` stands 46.7% (inactive); under `O=S(=O)(NCC1CCCO1)c1ccc(Oc2ccccc2)cc1` (configuration not stated), 8.9% (inactive).
Same read-out and setting: for `CCn1ncc(C2=NOC(C(=O)N3CCC(C(N)=O)CC3)C2)c1C` (configuration not stated) the value was 2.8% (inactive); for `CCCNC(=O)OC[C@H]1O[C@H](CCO/N=C/c2ccc(C(=O)N3[C@H](c4ccc(C)cc4)[C@@H](C)CC[C@H]3C(=O)OC)cc2)C=C[C@@H]1Oc1ccc(OC)cc1`, 6.9% (inactive); for `CCC1Oc2ccc(C)cc2N(CC(=O)N(Cc2ccncc2)Cc2ccco2)C1=O` (configuration not stated), 10.2% (inactive).
In the case of `Cc1[nH]n(-c2ccccc2)c(=S)c1C=Nc1cccc([N+](=O)[O-])c1`, the inhibition is 34.3% (inactive).
On the same count and under the same terms, for `O=C(NCc1ccccc1)c1sc(=S)n2c1[nH]c(=O)c1ccccc12` the value was -8.6% (inactive).
On the same count and under the same terms, for `CSc1cccc(NC(=O)c2cc(S(=O)(=O)N3CCCC3)cn2C)c1` the value was 8.5% (inactive); for `CCCCNc1nc2ccccc2nc1Cl`, 4.6% (inactive); for `COc1ccc(C(=O)Nc2ccc(Cl)cc2C(=O)NCCO)cc1`, -1.8% (inactive).
Still for that read-out and setting: for `Cc1ccc(N2C(=O)c3ccc(C(=O)O)cc3C2=O)cc1C` the value was -1.3% (inactive); for `CCN1C(=O)/C(=C/C=C2/Sc3ccccc3N2CCO)SC1=S`, 38.4% (inactive); for `O=[N+]([O-])c1ccc(Cl)c2c1C1C=CCC1C(c1ccccn1)N2` (configuration not stated), 79.5% (active).
Take `CCOC(=O)c1c(-n2cnnn2)sc(C)c1C`: the inhibition is -6.3% (inactive).
Same read-out and setting: for `CN(C)S(=O)(=O)c1cccc(NC(=S)Nc2cccc3cnccc23)c1` the value was 51.6% (active); for `Clc1ccc(-n2nnnc2SCc2cn3ccccc3n2)cc1`, -7.5% (inactive); for `Cn1c(N)c(C(=O)COC(=O)c2cc(-c3ccccc3)nc3ccccc23)c(=O)n(Cc2ccccc2)c1=O`, 21.7% (inactive).
Same read-out and setting: for `N#Cc1ccc(N=c2ssnc2Cl)cc1` the value was 44.2% (inactive); for `Cc1cccc(N/N=C2/COC(C)(C)CC2=O)c1`, 4.2% (inactive); for `COc1ccc2c(Cl)c(C(=O)N/N=C3\CCCC(=O)C3)sc2c1`, 50.9% (active).
Same read-out and setting: for `COCCSc1nnc(NC(=O)c2ccc3c(c2)OCO3)s1` the value was 3.7% (inactive); for `CCn1cc(C(=O)O)c(=O)c2cc(F)c(N3CCN(C(=S)NC(=O)c4ccccc4)CC3)cc21`, -5.6% (inactive); for `Cc1oc(-c2ccc3c(c2)OCCO3)cc1C(=O)NC(CCC(=O)O)C(=O)O` (configuration not stated), 20.1% (inactive).
For `CCS(=O)(=O)N1CCCC(C(=O)N2CCc3ccccc3C2)C1` (configuration not stated), the inhibition was 0% (inactive).
Still for that read-out and setting: for `CCn1c(SCC(=O)NNC(=O)c2ccc(C)cc2)nnc1C1CC1` the value was 7.6% (inactive); for `COc1ccccc1N1CCN(C(=O)c2ccc3nc(-c4ccco4)c(-c4ccco4)nc3c2)CC1`, 70% (active); for `O=S(=O)(Nc1cc(Sc2cccc3cccnc23)c(O)c2ccccc12)c1ccc(F)cc1`, -17% (inactive).
On the same count and under the same terms, under `O=C(COc1ccccc1Cl)Nc1ccc(CN2CCOCC2)cc1` stands -4.3% (inactive).
Same read-out and setting: for `CCCNC(=O)Cn1sc2nc(C)cc(C)c2c1=O` the value was 88.4% (active); for `CNC(=O)/C(C#N)=C/c1ccc(-c2ccc(OC)cc2[N+](=O)[O-])o1`, 11.4% (inactive).
As for `Cc1ccc2[nH]c(=O)c(C(c3nnnn3CC3CCCO3)N3CCCc4ccccc43)cc2c1` (configuration not stated), the inhibition was 94.9% (inactive). Further, for the setting “measured here: average of repeat tests”, the inhibition was determined as 12.5%.
Take `O=c1[nH]cnc(O)c1N=Nc1ccccc1`: the inhibition was -0.9% (inactive).
On the same count and under the same terms, for `CC(=O)NNC(=O)c1sc(=S)n2c1[nH]c(=O)c1sccc12` the value was 46.1% (inactive); for `COc1ccccc1NC(=O)C1=C(C)NC(=O)NC1c1ccccc1[N+](=O)[O-]` (configuration not stated), 55.2% (active); for `Fc1ccc(N=Cc2ccc[nH]2)cc1`, -9.3% (inactive).
Same read-out and setting: under `COc1ccc(CCNC(=O)C2CC(c3cc(C(F)(F)F)cc(C(F)(F)F)c3)=NO2)cc1` (configuration not stated) stands 0.2% (inactive).
`CCc1ccccc1N1CSC2=C(C#N)C(c3ccccc3F)CC(=O)N2C1` (configuration not stated): the inhibition was 84.5% (active).
The same measure, in the same setting: for `COc1ccc(-c2cc(-c3ccccc3)nc(=O)[nH]2)cc1` the value was 0.5% (inactive).
The same measure, in the same setting: for `CCOC(=O)c1ccc(-n2cncn2)nc1` the value was -2.2% (inactive).
Same read-out and setting: under `COc1ccc(C2Nc3cccc4cccc(c34)N2)cc1Br` stands 25.7% (inactive).
In the case of `O=C(NCCCN1CCOCC1)c1sc2cc(F)ccc2c1Cl`, the inhibition is -0.7% (inactive).
For the compound `CCOC(=O)c1[nH]c2ccccc2c1CCCN1C(=O)c2ccccc2C1=O`, the inhibition is -6.7% (inactive).
As for `COc1ccc(-c2csc(NC(=O)CN3C(=O)CCC3=O)n2)c(OC)c1`, the inhibition was 6.5% (inactive).
On the same count and under the same terms, for `Cc1cc(Cl)cc(Cl)c1OCC(=O)NCc1ccco1` the value was -1.4% (inactive); for `COCCCNC(=O)c1cc2c(-c3ccc(Cl)cc3)nn(C)c2s1`, 13% (inactive).
Same read-out and setting: for `Nc1c(C(=O)Nc2ccccc2)sc2nc3c(c(-c4ccco4)c12)CCCC3` the value was 2.1% (inactive).
Still for that read-out and setting: for `CC(C)(C)c1ccc(OCc2ccc(C(=O)N/N=C/c3ccc(O)c(O)c3)cc2)cc1` the value was 57.4% (active); for `O=C(NCc1ccco1)c1cnc2ccccn2c1=O`, 0.3% (inactive); for `COc1ccccc1/C=c1\sc2nc(-c3ccco3)nn2c1=O`, 35.1% (inactive).
Regarding `O=C(Nc1nc2ccccc2s1)c1cccc(S(=O)(=O)N2CCc3ccccc32)c1`, the inhibition is 8.8% (inactive).
Consider `O=C(Nc1ccc(S(=O)(=O)Nc2nccs2)cc1)c1ccc(F)cc1`, for which the inhibition was 11.1% (inactive).
With `Cc1ccc(N=C2NC(=O)S/C2=C\c2ccco2)cc1`, the inhibition is 29.6% (inactive).
As for `CCn1ncc(-c2ccnc3cc(C(=O)O)nn23)c1C`, the inhibition was 67.9% (active).
Same read-out and setting: for `Cc1cccc(C=Nc2ccc3c4c(cccc24)CC3)c1O` the value was 7.8% (inactive).
The same measure, in the same setting: under `FC(F)(F)c1ccccc1NC1=NCCC1` stands 0.7% (inactive); under `CC(C)n1c(=S)[nH]c2c1c(=O)[nH]c(=O)n2C`, -95.1% (inactive); under `CN1CCN(c2c(F)cc3c(=O)c(C(=O)O)cn(CCF)c3c2F)CC1`, 29.5% (inactive).
